Screening results (PubChem)
DT40 TDP1 no CPT = qHTS for Inhibitors of human tyrosyl-DNA phosphodiesterase 1 (TDP1): qHTS in cells in absence of CPT; AID 686978, 2013; Potency, µM (series often up to 46.2 µM), inactives show at the highest dose activity change, negative = growth inhibition, actives largely listed as inhibitors; DT40 Tdp1-/- hTDP1 cells, no CPT, ATP luminescence, 48 h; hit rate 15% among 420,000; also: nearly all actives have a fitted effect of over 55% in size
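Seeded 400 DT40-hTDP1 cells/well (vehicle DMSO, no 20 nM CPT); pinned compounds; ≥48 hr at 37 °C; CellTiter-Glo luminescence as viability measure.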
RORg inh = ROR gamma (mouse) transcription inhibition; Drosophila S2 Gal4-RORgamma UAS-luciferase reporter, 20 h; Potency, µM (titrated, usually from 53.6 µM), inactives show top-dose activity change, negative = inhibition, most hits filed as inhibitors; P51450; hit rate 5.4% among 310,000; also: nearly all actives have a fitted effect of over 60% in size
Target sequence (P51450 whole entry, looked up, the tested form may be a part): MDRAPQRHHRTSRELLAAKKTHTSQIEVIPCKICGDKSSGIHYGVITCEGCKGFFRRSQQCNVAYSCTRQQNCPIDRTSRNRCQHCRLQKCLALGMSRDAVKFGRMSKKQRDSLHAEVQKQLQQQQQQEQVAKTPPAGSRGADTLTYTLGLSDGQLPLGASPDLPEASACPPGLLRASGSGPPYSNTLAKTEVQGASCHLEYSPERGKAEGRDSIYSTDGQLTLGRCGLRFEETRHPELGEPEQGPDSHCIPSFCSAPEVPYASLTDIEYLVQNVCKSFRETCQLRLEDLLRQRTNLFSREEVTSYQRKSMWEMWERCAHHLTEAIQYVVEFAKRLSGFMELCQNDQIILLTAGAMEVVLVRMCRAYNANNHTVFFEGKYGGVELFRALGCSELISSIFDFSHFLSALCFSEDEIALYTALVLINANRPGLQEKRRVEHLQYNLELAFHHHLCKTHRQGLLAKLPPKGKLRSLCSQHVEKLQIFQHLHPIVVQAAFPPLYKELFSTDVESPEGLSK
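Drosophila Schneider cells stably carrying a metallothionein-driven Gal4 DBD–ROR gamma fusion and a UAS-Photinus luciferase reporter were exposed to compound for 1 hr, then induced with copper sulfate (700 uM final) for 20 hr at ambient temperature before luminescence reading.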
ELG1 DNA repair = inhibitors of ELG1-dependent DNA repair in HEK293T cells | HEK293T ELG1-luciferase reporter, luminescence, 16 h; DNA damage induced by 5-fluorouridine | Potency, µM (series often up to 46.1 µM), inactives show top-dose activity change, negative = inhibition, hits mostly inhibitors | hit rate 2.3% among 330,000 | AID 504467; also: nearly all actives have a fitted effect of over 55% in size
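Luminescence from the luciferase reporter, measured 30 min after ONE-Glo reagent at room temperature, was the read-out. Beforehand, 2,000 cells per well were exposed for 16 hr at 37 °C to 5-fluorouridine together with compound or vehicle.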
TDP1 cell CPT = DT40-hTDP1 cell growth loss with CPT. hit rate 12% among 420,000. chicken DT40 Tdp1-/-;hTDP1 cells + 20 nM CPT, ATP luminescence, 48 h. Potency, µM (series often up to 46.2 µM), for inactives: top-dose activity change, negative = growth inhibition, hits mostly inhibitors; also: nearly all actives have a fitted effect of over 55% in size
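Chicken DT40 Tdp1-/- cells stably complemented with human TDP1 were seeded at 400 cells/well in medium containing 20 nM camptothecin, exposed to pin-transferred compounds, and grown at 37 °C for at least 48 hr. Viability was read as ATP luminescence.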
VP16 counter = inhibits Gal4-VP16 luciferase reporter, ROR gamma counter-screen; Drosophila S2 Gal4-VP16 UAS-luciferase, luminescence, 20 h; Potency, µM (series often up to 53.6 µM), for the others: at the top dose activity, negative = inhibition, actives largely listed as inhibitors; hit rate 3.5% among 310,000; AID 2546;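 also: Gal4-VP16 expression switched on by copper sulfate through the metallothionein promoter; nearly all actives have a fitted effect of over 50% in size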
12-LOX inh = blocks human arachidonate 12S-lipoxygenase; P18054; purified 12hLO, xylenol orange hydroperoxide absorbance; Potency, µM (doses to about 108 µM), for inactives: at the highest dose activity change, negative = inhibition, most hits filed as inhibitors; hit rate 1.1% among 580,000
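Purified human 12hLO (150 nM final) in 25 mM Hepes, 0.01% Triton X-100, pH 7.0 was preincubated 15 min at room temperature with compound. Then 40 uM arachidonic acid was added, 30 min. Hydroperoxide was read by Fe-XO absorbance ratio 573/405 nm.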
The depositor's hits bear a star; [ ] = remark or other dose. Hits are enriched below; roughly 15% of the tested compounds scored in any of these assays. Calls follow the shape of the dose curve; as a rule, active = well fitted curve in the direction sought with a large enough effect; inconclusive = small, poorly fitted or top-dose-only effect, or another doubt; inactive = no such curve, though single readings can be large; an effect the other way counts as inactive or inconclusive. % is scaled to controls: 0 for no effect and ±100 for the full control effect; potency is read from the fitted curve at half-maximal effect.

COc1ccc(-c2ccc(NS(=O)(=O)c3ccc(C(C)=O)cc3)cc2)nn1 was read as DT40 TDP1 no CPT -22%, TDP1 cell CPT -28% and 12-LOX inh -23%.
C/C(=C\c1ccccc1)C(=O)Nc1nccs1 was read as DT40 TDP1 no CPT -5%, RORg inh 6.3µM*, ELG1 DNA repair inconclusive, TDP1 cell CPT 0%, VP16 counter inconclusive and 12-LOX inh -3%.
Screening CCOC(=O)N1CCN(C(=O)CN(Cc2ccc(Cl)cc2)S(=O)(=O)c2ccccc2)CC1 returned DT40 TDP1 no CPT 21µM*, RORg inh 3%, ELG1 DNA repair inconclusive, TDP1 cell CPT inconclusive, VP16 counter 0% and 12-LOX inh -25%.
O=c1c2nncn2c2cccnc2n1CCNc1ncc(C(F)(F)F)cc1Cl was read as DT40 TDP1 no CPT -15%, RORg inh 1%, ELG1 DNA repair -5%, TDP1 cell CPT -4%, VP16 counter -5% and 12-LOX inh 4%.
For O=C(Nc1ccc([N+](=O)[O-])cc1)Nc1ccc(OC(F)F)c(Cl)c1 the results were DT40 TDP1 no CPT 1.6µM*, RORg inh inconclusive, ELG1 DNA repair inconclusive, TDP1 cell CPT 2.3µM*, VP16 counter 13µM* and 12-LOX inh -12%.
COC(=O)C1(C(=O)OC)C[C@H](c2cccs2)N(Cc2ccccc2OC)[C@@H]1c1ccc(F)cc1 was read as DT40 TDP1 no CPT 15µM*, TDP1 cell CPT 15µM* and 12-LOX inh -2%.
`Cn1cc(CN2C[C@@H](F)[C@@H](OCc3nc4ccc(F)cc4[nH]3)C2)cn1` gave 12-LOX inh 22%[176 µM].
`COc1ccc(CCNC(=O)C2CC3Cn4c(nc5cc6ccccc6cc54)C3N2C)cc1` (centres undefined) gave DT40 TDP1 no CPT 21µM*, RORg inh 4%, ELG1 DNA repair 3%, TDP1 cell CPT 15µM*, VP16 counter -1% and 12-LOX inh -2%.
For Cc1ccc(-c2cc(C(F)F)n3ncc(C#N)c3n2)cc1 the results were 12-LOX inh 28%.
For COc1ccc(N2Cc3cccc(C(=O)Nc4cccc(F)c4)c3C2=O)cc1 the results were DT40 TDP1 no CPT 3%, TDP1 cell CPT 4% and 12-LOX inh inconclusive.
COc1ccc(C(=O)Nn2c(SCC(=O)c3ccc(Cl)cc3)nc3ccccc3c2=O)cc1 was read as DT40 TDP1 no CPT -22%, RORg inh 11µM*, ELG1 DNA repair inconclusive, TDP1 cell CPT -24%, VP16 counter inconclusive and 12-LOX inh -5%.
For Cc1ccc(C(=O)Nc2cccc(NC(=O)c3ccc(C)c([N+](=O)[O-])c3)n2)cc1[N+](=O)[O-] the results were DT40 TDP1 no CPT 16µM*, RORg inh 6%, ELG1 DNA repair inconclusive, TDP1 cell CPT inconclusive, VP16 counter 2% and 12-LOX inh inactive.
Screening CC(C)CCN1CC(C(=O)NCc2ccncc2)C2(CCOCC2)C1 (centres undefined) returned 12-LOX inh 76%.
Screening CN(CC(=O)Nc1ccc(Cl)c(Cl)c1)C(=O)/C=C/c1ccc(F)cc1 returned DT40 TDP1 no CPT -25%, RORg inh -3%, ELG1 DNA repair 6%, TDP1 cell CPT -9%, VP16 counter 5% and 12-LOX inh inconclusive.
For CCN1CCN(C(=O)c2ccccc2N(Cc2ccccc2)S(C)(=O)=O)CC1 the results were DT40 TDP1 no CPT 1%, RORg inh 7%, ELG1 DNA repair 0%, TDP1 cell CPT -9%, VP16 counter 1% and 12-LOX inh 0%.
CN(CC(=O)Nc1ccc(F)cc1)C(=O)c1cccc(S(=O)(=O)N2CCN(c3ccc(F)cc3)CC2)c1 was read as DT40 TDP1 no CPT 13µM*, ELG1 DNA repair inconclusive, TDP1 cell CPT 15µM* and 12-LOX inh -17%.
For COc1ccc(CNCc2cccc(Cl)c2)cc1 the results were DT40 TDP1 no CPT -25%, RORg inh -1%, ELG1 DNA repair inconclusive, TDP1 cell CPT inconclusive, VP16 counter 23% and 12-LOX inh -20%.
`CCOC(=O)c1cnc2c(OC)cccc2c1Nc1cc(C(=O)O)ccc1C` gave 12-LOX inh 48%.
COCCCNC(=O)c1ccc(Cn2c(SCc3cccc(C)c3)nc3cccnc32)cc1 was read as DT40 TDP1 no CPT inconclusive, TDP1 cell CPT inconclusive and 12-LOX inh -16%.
CCCCNS(=O)(=O)c1ccc(NC(=O)Cc2ccc(OC)cc2)cc1 was read as DT40 TDP1 no CPT 7.3µM*, RORg inh 38%, ELG1 DNA repair inconclusive, TDP1 cell CPT 13µM*, VP16 counter -8% and 12-LOX inh 12%.
For COc1cc(Nc2ncc3c(n2)CCN(Cc2ccc(OC(C)C)c(OC)c2)C3)cc(OC)c1 the results were DT40 TDP1 no CPT 13µM*, TDP1 cell CPT 16µM* and 12-LOX inh -27%.
For CN(C)S(=O)(=O)c1ccc(NC(=O)/C=C/c2ccccc2Cl)cc1 the results were DT40 TDP1 no CPT 23µM*, RORg inh 0.5µM*, ELG1 DNA repair -11%, TDP1 cell CPT inconclusive, VP16 counter -10% and 12-LOX inh -13%.
For CC(C)CNC(=S)N(CCN(C)C)Cc1cc2cc3c(cc2[nH]c1=O)OCO3 the results were DT40 TDP1 no CPT 5.2µM*, RORg inh -22%, ELG1 DNA repair -7%, TDP1 cell CPT inconclusive, VP16 counter -3% and 12-LOX inh 0%.
O=C(c1ccc2nc[nH]c2c1)N1CCN(c2ncc(C(F)(F)F)cc2Cl)CC1 was read as DT40 TDP1 no CPT 18µM*, RORg inh inconclusive, ELG1 DNA repair inconclusive, TDP1 cell CPT 15µM*, VP16 counter inconclusive and 12-LOX inh 0%.
c1c(CN2CCCN(CCCN3CCCC3)CC2)nn2c1CNCC2 was read as 12-LOX inh 69%.
For COc1cc(C(=O)Nc2ccc3c(c2)N(C(=O)CCN(C)C)c2ccccc2CC3)cc(OC)c1OC the results were DT40 TDP1 no CPT -1%, RORg inh -18%, ELG1 DNA repair inconclusive, TDP1 cell CPT -1%, VP16 counter 15% and 12-LOX inh 0%.
CN(CC(=O)Nc1ccc(Cl)c(C(F)(F)F)c1)C(=O)/C=C/c1ccco1 was read as DT40 TDP1 no CPT 18µM*, RORg inh 40%, ELG1 DNA repair 0%, TDP1 cell CPT 18µM*, VP16 counter 1% and 12-LOX inh inconclusive.
`CCN(CC)CC(=O)c1c[nH]c2ccc(C)cc12` gave DT40 TDP1 no CPT 23µM*, RORg inh -16%, ELG1 DNA repair 0%, TDP1 cell CPT 21µM*, VP16 counter -7% and 12-LOX inh inconclusive.
`CC(=O)c1cn(CC(=O)NC2CCCCC2)c2ccccc12` gave 12-LOX inh -36%.
`Cc1ccc2c(c1)NC(=O)c1cccnc1O2` gave DT40 TDP1 no CPT -23%, TDP1 cell CPT 0% and 12-LOX inh -16%.
For O=C(Cc1ccccc1)NC(NC(=S)Nc1cc(Cl)ccc1Cl)C(Cl)(Cl)Cl (centres undefined) the results were DT40 TDP1 no CPT 23µM*, RORg inh inconclusive, ELG1 DNA repair 0%, TDP1 cell CPT -26%, VP16 counter inconclusive and 12-LOX inh 4%.
